High-throughput results from PubChem.
MITF act: increases MITF-driven TRPM1 promoter luciferase signal. hit rate 0.75% among 300,000. SK-MEL-5 TRPM1-promoter luciferase, 24 h; % of positive control, neutral wells = 0. AID 588334. activation, % at 12.5 µM;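 active = mean activation of at least 80% with every replicate also reaching 80%; inconclusive = mean reaches 80% but some replicate falls short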;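 also: 0% = neutral control wells and 100% = parthenolide positive control wells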
esBAF inh: SWI/SNF esBAF complex inhibition. mouse ES cells, Bmi1-luciferase knock-in reporter, 24 h; 100% = twice the neutral-well signal. reporter increase, % at 12.5 µM. hit rate 2% among 350,000; in the data active = activation above about 40%; inconclusive = no clear call, values can overlap the other calls;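 also: 0% = median of the plate's neutral control wells and 100% = double that signal; a rise in the Bmi1 reporter signal indicates esBAF inhibition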
N-glyco inh: blocks N-linked glycosylation in D54 reporter cells. D54 ERlucT glycosylation luciferase reporter, 24 h; percent of 100 nM tunicamycin response. reporter increase, % at 12.5 µM. hit rate 0.23% among 360,000. AID 588692;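 active = mean luciferase reporter signal, scaled so untreated is 0 and the glycosylation-blocking control 100, at or above a set limit in every replicate; inconclusive = mean reaches the limit but not every replicate does; inactive = mean below the limit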;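 also: luciferase carries N-glycosylation sites so blocking glycosylation raises the light; 0% = median of neutral control wells and 100% = median of 100 nM tunicamycin wells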
Vif imaging: blocks HIV Vif function; HEK293T cells, Vif self-association by quenched fluorescence, imaging, 24 h; inhibition, % at 7.49 µM; hit rate 0.35% among 340,000; AID 602346; in the data active = inhibition above about 50%, passing the limit was not always enough; inconclusive = no clear call, values can overlap the other calls; inactive = below about 31%
Wnt act: activates Wnt/beta-catenin signaling in a reporter cell assay; activator, plate reader; activation, % at 9.35 µM; hit rate 1.2% among 300,000; AID 743398; in the data active = activation above about 30%, passing the limit was not always enough; inconclusive = no clear call, values can overlap the other calls;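 also: 0% = neutral control wells and 100% = positive control wells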
PfHsp90 set2: inhibits growth of yeast expressing Plasmodium falciparum Hsp90 | S. cerevisiae expressing PfHsp90, BacTiter-Glo ATP, 48 h; yeast lacking PDR1 and PDR3 efflux regulators | inhibition, % at 9.4 µM | hit rate 0.32% among 310,000;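 active = every replicate shows inhibition above about 80%, whatever the replicate mean, limit read from the data; inconclusive = mean inhibition reaches the set limit but some replicate falls short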;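 also: 0% = DMSO neutral controls and 100% = 20 µM radicicol positive controls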
Active calls of the source: *; ? = inconclusive; · = no result shown. Hits are enriched below; roughly 3% of the tested compounds scored in any of these assays.

SMILES	MITF act	esBAF inh	N-glyco inh	Vif imaging	Wnt act	PfHsp90 set2
CC#CC#Cc1cccc(=O)o1	0	1	36*	4	9	5
COC(=O)c1ccc(NCc2c(O)ccc(O)c2Br)cc1Cl	-3	6	13	70*	-9	15
CCN(CC)C(=O)c1ccc(CS(=O)(=O)c2ccc(Br)cc2)cc1	1	-7	-3	2	2	-4
CCOc1ccccc1Nc1nc(-c2sc(NC(=O)c3cccc(Cl)c3)nc2C)cs1	16	64*	-1	·	0	6
O=C(c1cn(-c2ccccc2)nc1-c1ccccc1)N1CCOCC1	4	6	4	13	2	13
O=C(CCC(=O)Nc1ccccc1Cl)NNC(=O)c1ccccc1[N+](=O)[O-]	-2	·	-1	0	4	-3
COc1cc(OC)c2c(c1)O/C(=C\c1ccccc1)C2=O	·	58*	4	33	-1	·
COc1ccc(Cn2c(-c3ccc(OC)cc3)nc3ccccc32)cc1	5	·	-2	-2	0	23
COc1cc(C)ccc1OCCCOc1ccccc1Cl	126*	71*	-4	30	·	-2
O=C(C[C@H]1CC[C@@H](NC(=O)Nc2ccc(F)cc2)[C@H](CO)O1)NCc1ccccn1	·	0	·	·	·	·
O=C(/C=C/c1cccc(Cl)c1)OCc1cn2cc(Cl)ccc2n1	11	·	2	2	-3	-11
CN(c1nc(-c2ccccc2)cs1)C1CCS(=O)(=O)C1 (stereo unspecified)	45	75*	-2	0	7	12
O=C(CNC(=O)c1ccccc1F)c1ccccc1	·	-14	-8	10	38*	-1
COc1ccc(/C=C/C(=O)c2cc(F)ccc2OC(=O)c2ccccc2)cc1OC	-63	-19	6	·	-33	-44
CN(C(=O)c1cccc(NC(=O)Cc2cccc(NC(=O)C3CCCN(C(=O)C4CC4)C3)c2)c1)C1CC1 (stereo unspecified)	16	8	1	-10	-1	6
O=c1oc(-c2ccc([N+](=O)[O-])cc2)nc2ccccc12	·	·	1	-11	10	-22
COc1ccc(S(=O)(=O)NCc2ccc3c(c2)OCO3)cc1OC	-12	-4	1	114*	2	2
CCOc1cc2c(C#N)c(N3CCCCC3)nc(N)c2c(N)n1	31	54*	8	·	·	-5
COc1cccc(/C(C)=N/NC(=O)c2ccc(N(C)C)cc2)c1	73	53*	2	24	·	-7
O=C(/C=C/c1ccc([N+](=O)[O-])cc1)Nc1cccnc1	8	23	-4	-2	38*	19
CCOC(=O)c1nn(-c2ccc(Cl)cc2)cc1O	101*	65*	1	-1	?	25
CSc1nc(-c2ccc(Cl)cc2)nn1S(=O)(=O)c1ccc(Cl)cc1	·	47*	0	16	-2	1
CS(=O)CSc1nc2c(cc1C#N)CCCC2 (stereo unspecified)	-5	-2	0	40	0	0
O=C1Nc2ccccc2S/C1=C/c1cccs1	·	·	2	0	34*	-3
Cc1cc(C(=O)OCC(=O)c2ccc3c(c2)NC(=O)CO3)c2ccccc2n1	7	·	0	7	·	-18
SMILES	MITF act	esBAF inh	N-glyco inh	Vif imaging	Wnt act	PfHsp90 set2
COc1ccc(-c2csc(C(NC(C)=O)c3ccccc3)n2)cc1 (stereo unspecified)	·	3	1	-3	0	·
CCOC(=O)N1CCN(C(=O)c2ccc3nc(N4CCC(C)CC4)sc3c2)CC1	11	58*	-2	·	·	13
CSc1nc2c(c(=O)[nH]1)CCCC2	3	-3	1	0	·	13
O=C1c2ccccc2C(=O)N1CCc1c[nH]c2ccccc12	111*	·	-2	2	5	-20
CSc1nsc(SCC(=O)Nc2ccc(OC(C)=O)cc2)n1	89*	·	1	4	41*	-12
O=C1/C(=C/c2ccccc2)CCCc2ccccc21	·	49*	-1	2	29	·
COc1ccc2c(c1OC)C(=O)N(c1cccc(C)c1)C2	62	5	-7	4	·	19
COc1cc2ccccc2cc1C(=O)Nc1ccc(Cc2ccncc2)cc1	0	-4	1	-9	·	11
Cc1ccc(C)c(N(C(=O)CNC(=O)c2ccco2)C(C(=O)NCC2CCCO2)c2ccccc2)c1 (stereo unspecified)	0	0	-1	3	1	-5
C[C@@H]1CCCCO[C@H](CN(C)C(=O)Nc2ccc3c(c2)OCO3)[C@H](C)CN([C@H](C)CO)C(=O)c2cc(NC(=O)C3CCCCC3)ccc2O1	·	4	·	·	·	·
O=S(=O)(c1cc(Cl)ccc1Cl)N1CCCC1	10	-7	-2	1	·	9
CCSc1nnc(NC(=O)c2ccc3nc[nH]c3c2)s1	32	91*	2	4	-3	10
Cc1csc(=Nc2ccc(S(=O)(=O)N3CCOCC3)cc2)n1Cc1ccco1	1	7	2	-12	-2	3
C[C@H]1CN([C@@H](C)CO)C(=O)c2cc(NS(=O)(=O)c3ccc(F)cc3)ccc2O[C@@H]1CN(C)C(=O)Nc1cccc2ccccc12	·	-1	·	·	·	·
O=C(Nc1ccc(-c2nc3cccnc3s2)cc1)c1ccc(Br)o1	·	32	-6	1	39*	-11
Cc1cc(NC(=S)NC(=O)CC(C)C)ccc1Br	57	58*	1	-3	9	-2
CC(CNC(=O)c1ccccc1Cl)c1ccccc1 (stereo unspecified)	66	48*	-2	-4	7	7
COC(=O)c1c(-c2cc(OC)cc(OC)c2)sc2ccc(OC)cc12	37	20	0	5	7	-2
COc1ccc(NC(=O)N2CCc3ccccc32)cc1	11	-25	-12	·	·	5
O=C1/C(=C/c2cccs2)SC(=S)N1CCC(=O)N1CCCCC1CCO (stereo unspecified)	35	60*	-3	-4	9	-24
CC1CCC(NC(=O)CCNC(=O)c2ccc(Br)cc2)CC1 (stereo unspecified)	82*	?	1	-2	-5	-9
COc1ccc(N=C2S/C(=C\c3ccc(C)o3)C(=O)N2CC(C)C)cc1	2	-3	-1	-6	·	3
CCCCCOc1ccc(N2C(=O)CC(N(O)c3ccccc3)C2=O)cc1 (stereo unspecified)	21	6	6	6	4	11
O=C(N[C@H]1CC1c1ccccc1)c1ccc([N+](=O)[O-])cc1 (stereo partly specified)	74	·	-8	-4	35*	-13
N/C(=N\c1nc2c(c(=O)[nH]1)CCC2)Nc1ccccc1	-5	·	0	0	1	7
SMILES	MITF act	esBAF inh	N-glyco inh	Vif imaging	Wnt act	PfHsp90 set2
O=C(NC1CCCCC1)c1cc2cc(Br)ccc2o1	·	56*	-3	-5	-1	4
COc1ccc(Cl)cc1S(=O)(=O)Nc1ccc2c(c1)n(C)c(=O)n2C	-18	2	58*	-3	-2	-12
COc1ccc2c(c1)-c1nc(NC(=O)c3ccco3)sc1CC2	85*	·	2	0	64*	-9
Cc1ccc2c(c1)sc1nc(=O)n(-c3ccc(Cl)cc3)c(=O)n12	·	23	-9	12	·	4
O=C(c1cccs1)N1CCn2c1nc1ccccc12	82*	36	1	-4	15	5
CCCCc1ccc(NC(=S)Nc2cccnc2)cc1	1	·	0	0	1	-3
